Experimental data from PubChem BioAssay (NCATS).
Results filed as inconclusive are left out. Unmarked numbers belong to inactive results. Activity calls are given as the source filed them. Calls follow the shape of the dose curve; as a rule, active = well fitted cell-killing curve with a large enough effect; inconclusive = small, poorly fitted or top-dose-only effect; inactive = no such curve, though single readings can be large or run the other way.

Experiment: qHTS of pediatric cancer cell lines to identify multiple opportunities for drug repurposing: Primary screen for SJ-GBM2 cells (AID 1347091)
Settings: SJ-GBM2 viability, CellTiter-Glo luminescence, 48 h; series mostly up to 46 µM; activity change, negative = cytotoxic: at the top concentration
Excerpt: Drug repurposing or repositioning has been offered as a strategy for drug development in oncology programs. This approach has special potential for childhood cancers and other rare or orphan diseases, where the expected return on new drug development has been a disincentive to pharmaceuticals.
In this project we exploit the poly-pharmacology of drugs to discover new indications via phenotypic screening of a panel of 19 well-characterized cell lines derived from solid tumors seen in children and adolescents. The goal is to identify approved drugs with previously unrecognized anticancer properties that has the potential to reveal new mechanisms and biological processes involved in carcinogenesis or drug resistance. We employed a titration-based paradigm (quantitative high-throughput screening or qHTS), where all compounds were tested at multiple concentrations for their effect on cell viability. Concentration-response curves (CRCs) were derived directly from the primary screen, and both potency and efficacy values were used to identify compounds with robust bioactivity profiles. We screened the NIH Chemical Genomics Center (NCGC) Pharmaceutical Collection (NPC) and Mechanism Interrogation Plate (MIPE) small molecule collections of approved and investigational compounds against these cell lines; and measured metabolically active cells after 48 hours of compound treatment as a proxy for cell viability.
Assay Submitter: Nathalia J. Martinez, National Center for Advancing Translational Sciences, National Institutes of Health, Rockville, MD, USA; email: natalia.martinez@nih.gov
[1] Shen, M et al. Quantitative high-throughput phenotypic screening of pediatric cancer cell lines identifies multiple opportunities for drug repurposing. Oncotarget 2017 Dec 19;9(4):4758-4772. PMID 29435139.
The cells were obtained from University of North Carolina (UNC), Pediatric Preclinical Testing Program (PPT), and Coriell Institute (CI).
qHTS cell viability assay:
Cells were assayed in growth media at a density of 500-1,000 cells/well. Five microliters of cells were dispensed into 1,536-well, white, solid-bottom, TC-treated plates (Greiner Bio One) using a multidrop dispenser and incubated at 37 degrees C, 5% CO2, under a humidified atmosphere for 5 hours. Twenty-three nanoliters of compounds and controls (neutral control DMSO or positive control bortezomib at final concentration of 2.3 µM) were subsequently transferred by Kalypsys pintool. For primary screens, the MIPE collection was tested at 11-point dilutions (final concentrations range from 0.78 nM to 46 µM) and the NPC collection at 8-point dilutions (final concentrations range from 0.59 nM to 46 µM). Compounds tested in follow-up screens were assayed at 11-point dilutions. Cells were incubated for 48 hours, followed by addition of 3 uL of CellTiter-Glo (Promega). After a 15 min incubation at room temperature, samples were analyzed for luminescence intensity using a ViewLux High-throughput CCD imager equipped with clear filters.
Potency is read from the fitted curve at half-maximal effect.

SMILES | Potency | activity change, negative = cytotoxic
C1=CCOCc2cc(ccc2OCCN2CCCC2)Nc2nccc(n2)-c2cccc(c2)OCC1 | 3720 nM (active) | 
COc1ccc(CC2c3cc(OC)c(OC)cc3CC[N+]2(C)CCC(=O)OCCCCCOC(=O)CC[N+]2(C)CCc3cc(OC)c(OC)cc3C2Cc2ccc(OC)c(OC)c2)cc1OC (stereo not given) |  | 27.6% [at 9.22 µM]
CC(C)(C)c1cc(C(C)(C)C)c(NC(=O)c2c[nH]c3ccccc3c2=O)cc1O |  | 11.9%
CC(=O)SC[C@@H](C)C(=O)N1CCC[C@H]1C(=O)N[C@@H](Cc1ccccc1)C(=O)O |  | 27.1%
C=C1C(=CC=C2CCCC3(C)[C@@H]([C@H](C)C=CC=CC(O)(CC)CC)CC[C@@H]23)C[C@@H](O)C[C@@H]1O (stereo not given in full) | 20900 nM (active) | 
CC(C)CC(=O)Nc1n[nH]c2c1CN(C(=O)C1CCN(C)CC1)C2(C)C | 1480 nM (active) | 
Nc1nccc(Oc2ccc(NC(=O)c3c[nH]cc(-c4ccc(F)cc4)c3=O)cc2F)c1Cl | 132 nM (active) | 
CCOC(=O)C1=C(C)NC2=C(C(=O)CC(C)(C)C2)C1c1ccc(-c2ccccc2)cc1 (stereo not given) | 4690 nM (active) | 
C=CC(=O)Nc1cccc(Oc2nc(Nc3ccc(N4CCN(C)CC4)cc3)ncc2Cl)c1 | 1870 nM (active) | 
CCN(CC)CCNC(=O)c1ccc2nc(-c3ccccc3)c(-c3ccc(CN4CCC(n5c(=O)[nH]c6ccccc65)CC4)cc3)nc2c1 | 16600 nM (active) | 
COc1ccc(-n2nc(C(N)=O)c3c2C(=O)N(c2ccc(N4CCCCC4=O)cc2)CC3)cc1 |  | 15.7%
CN(c1ncccc1CNc1nc(Nc2ccc3c(c2)CC(=O)N3)ncc1C(F)(F)F)S(C)(=O)=O | 3320 nM (active) | 
COc1ccc(-c2cc3c(C)nc(N)nc3n(C3CCC(OCCO)CC3)c2=O)cn1 (stereo not given) | 23.5 nM (active) | 
O=C1CCC[C@@H]2[C@H]3CCC[N+]4([O-])CCC[C@@H](CN12)[C@@H]34 (stereo not given in full) |  | 15.6%
COc1cccc(-c2ccc(NC(=O)C3=C(C(=O)O)CCC3)c(F)c2)c1 | 11800 nM (active) | 
CC(C)c1cc(-c2n[nH]c(=O)n2-c2ccc3c(ccn3C)c2)c(O)cc1O | 118 nM (active) | 
CNC(=O)c1nn(C)c2c1C(C)(C)Cc1cnc(Nc3ccc(N4CCN(C)CC4)cc3)nc1-2 | 1870 nM (active) | 
C[C@@H]1CN(CC(=O)Nc2ccc3c(c2)Cc2cccc(-c4cc(=O)cc(N5CCOCC5)o4)c2S3)C[C@H](C)O1 | 14800 nM (active) | 
CCCCCN(CCC12CC3CC(CC(C3)C1)C2)C(=O)NCCCc1ccncc1 | 18700 nM (active) | 
CS(=O)(=O)c1ccc(-c2cnc(N)c(C(=O)Nc3ccccc3)n2)cc1 | 5900 nM (active) | 

SMILES | Potency | activity change, negative = cytotoxic
Cc1cc(C(=O)N2CCN(c3cccc(Cl)c3)CC2)n(-c2ccccc2)n1 | 118 nM (active) | 
O=C(Nc1nc2cccc(-c3ccc(CN4CCS(=O)(=O)CC4)cc3)n2n1)C1CC1 | 18700 nM (active) | 
CN1CCC(CNc2ccc3ncc(-c4cccc(OC(F)(F)F)c4)n3n2)CC1 | 16600 nM (active) | 
CC1(C)CC(=O)c2c(C(F)(F)F)nn(-c3ccc(C(N)=O)c(NC4CCC(OC(=O)CN)CC4)c3)c2C1 (stereo not given) | 332 nM (active) | 
COc1cccc(Nc2c(C(N)=O)cnc3c(C)cc(S(=O)(=O)c4cccc(C(=O)N(C)C)c4)cc23)c1 |  | -4.63% [at 16.1 µM]
CNC(=O)c1ccccc1Nc1nc(Nc2ccc(N3CCOCC3)cc2OC)ncc1Cl | 2350 nM (active) | 
C[C@H]1C[C@@H]2[C@@H]([C@@H](O)C[C@@]3(C)[C@H]2CC[C@]3(O)C(=O)CO)[C@@]2(C)C=CC(=O)C=C12 |  | -5.18%
Nc1ccccc1NC(=O)c1ccc(CNc2nccc(-c3cccnc3)n2)cc1 | 2350 nM (active) | 
c1cc(-c2cnn3cc(-c4ccc(OCCN5CCCCC5)cc4)cnc23)ccn1 | 16600 nM (active) | 
CCOc1ccccc1OCCNC(C)Cc1ccc(OC)c(S(N)(=O)=O)c1 (stereo not given) |  | -3.34%
CC(=O)OCCN1C(=O)c2c(C)nc3ccc(S(=O)(=O)N4CCOCC4)cc3c2C1=O |  | 17.4%
COc1ccc2c(c1)CC[C@@H](CN(C)CC(=O)O)[C@H]2c1ccccc1 | 1180 nM (active) | 
CC(C)c1cc(C(=O)N2Cc3ccc(CN4CCN(C)CC4)cc3C2)c(O)cc1O | 372 nM (active) | 
COC(=O)[C@]12CCC(C)(C)C[C@@H]1[C@@H]1C(=O)C=C3[C@@]4(C)C=C(C#N)C(=O)C(C)(C)[C@@H]4CC[C@@]3(C)[C@]1(C)CC2 | 235 nM (active) | 
NC(=O)c1c(OCc2c(F)cc(Br)cc2F)nsc1NC(=O)NCCCCN1CCCC1 | 20900 nM (active) | 
N#CCNC(=O)c1ccc(-c2ccnc(Nc3ccc(N4CCOCC4)cc3)n2)cc1 | 13200 nM (active) | 
CN[C@H]1CCc2cc(OC)c(OC)c(OC)c2-c2ccc(OC)c(=O)cc21 | 1 nM (active) | 
O=c1[nH]c(=O)n(C2CCCO2)cc1F (stereo not given) |  | -0.152% [at 92.7 µM]
O=C(O)CO.[NH2-].[NH2-].[Pt+2] |  | -1.91%
C=CCn1c(=O)c2cnc(Nc3ccc(N4CCN(C)CC4)cc3)nc2n1-c1cccc(C(C)(C)O)n1 | 166 nM (active) | 
